The record followed here is PubChem BioAssay (EPA / NIEHS).

Structures are written as SMILES. Where “and” joins values, the source holds several entries; their conditions need not be identical. Equal values may be shown once. A structure can be active in one record and inactive in another. Calls of active or inactive are those of the source. How the source made its calls: active means hit-call score of the fitted dose curve at least 0.9, where 1 is the maximum; inactive means score below 0.9.

Read-out in this test: Matrix Metallopeptidase 1 (MMP1), MMP1 (gene 4312)
Put plainly: BSK_BF4T_MMP1: BioMAP Diversity Plus: BF4T Assay for Matrix Metallopeptidase 1 (MMP1) Biomarker Activity (AID 2284270). Particulars: primary human bronchial epithelial cells with fibroblasts. The protocol:
BSK_BF4T is a cell-based, multiplexed-readout assay that uses bronchial epithelial cells and dermal fibroblasts, a human vascular primary cell, with measurements taken at 24 hours after chemical dosing in a microplate: 96-well plate.BSK_BF4T_MMP1 is an assay component measured in the BSK_BF4T assay. It measures MMP-1 antibody related to regulation of gene expression using ELISA technology.Data from the assay component BSK_BF4T_MMP1 was analyzed at the endpoint, BSK_BF4T_MMP1, in the positive analysis fitting direction relative to DMSO as the negative control and baseline of activity. Using a type of binding reporter, gain or loss-of-signal activity can be used to understand protein changes. To generalize the intended target to other relatable targets, this assay endpoint is annotated to the 'protease' intended target family, where the subfamily is 'matrix metalloproteinase'.
The levels of cell surface (or secreted, indicated by the prefix "s") biomarker endpoints were measured by ELISA. Overt cytotoxicity to cells in confluent adherent cultures (all systems other than the BT system) was assessed by measuring total protein levels using sulforhodamine B (SRB) staining in parallel cultures at the time of biomarker measurements, indicated as SRB endpoints. For proliferation assays for adherent cell types, individual cell types are cultured at sub-confluence and relative cell numbers quantified by SRB staining at time points optimized for each system (48 h: 3C and CASM3C systems; 72 h: BT and HDF3CGF systems; 96 h: SAg system). SRB was performed by staining cells with 0.1% SRB after fixation with 10% TCA and reading wells at 560 nm.Viability and proliferation of PBMC (T cells) was quantified by Alamar Blue reduction for the SAg and BT systems. For PBMC viability (referred to as PBMC Cytotoxicity within the assay endpoint names), cells were plated (75,000/well in a 96-well plate) and then chemical samples added for 1 h before addition of activators, SEB and TSST-1 (20 ng/mL final concentration each). Cells were incubated for 90 h. Then, Alamar Blue (20 uL/well) (Invitrogen, Cat DAL1100) was added for 6 h, and the plates were read with a fluorescence microplate reader at 546/580 nm (excitation/emission). For PBMC proliferation, cells were plated and activated as above but incubated for only 16 h prior to addition of Alamar Blue. Plates were read after 6 h.
As to `C=C(C)C(=O)OCC(F)(F)C(F)(F)C(F)(F)C(F)(F)C(F)(F)C(F)(F)C(F)(F)F`, the outcome was inactive.

On to `O=S(=O)(OCCOC(F)(F)F)C(F)(F)F`, for which the result was inactive.

A word on the AC50: it is the midpoint of the concentration-response curve, whichever way the signal moves. Take `OCCCC(F)(F)C(F)(F)C(F)(F)C(F)(F)C(F)(F)C(F)(F)C(F)(F)F`: the half-maximal activity concentration (AC50) is 46.8 µM (active) and the result was inactive.

For the molecule `OCC(F)(F)C(F)(F)C(F)(F)C(F)(F)C(F)(F)C(F)F`, the outcome was inactive.

In the case of `FC(F)(Br)C(F)(F)C(F)(F)C(F)(F)C(F)(F)C(F)(F)Br`, the result was inactive.

Consider `N=C(N)C(F)(F)C(F)(F)C(F)(F)C(F)(F)C(F)(F)C(F)(F)C(F)(F)F`, for which the outcome was inactive.

Take `CC(C)(C)C(=O)CC(=O)C(F)(F)C(F)(F)C(F)(F)F`: the outcome was inactive.

For `OCC(F)(F)C(F)(F)C(F)(F)F`, the result was inactive.

For `O=C(O)C(F)(F)C(F)(F)OC(F)(F)F`, the result was inactive.

As for `FC(F)(F)C(F)(F)C(F)(F)C(F)(F)C(F)(F)C(F)(F)C(F)(F)I`, the result was inactive.

Turning to `O=C(O)C(F)(F)C(F)(F)C(F)F`, the outcome was inactive.

For the molecule `C=C(C)C(=O)OCCC(F)(F)C(F)(F)C(F)(F)C(F)(F)C(F)(C(F)(F)F)C(F)(F)F`, the outcome was inactive.

For `O=S(=O)(O)C(F)(F)C(F)(F)C(F)(F)C(F)(F)C(F)(F)C(F)(F)C(F)(F)F`, the outcome was inactive.

On to `C=CC(=O)OCC(F)(F)C(F)(F)C(F)(F)C(F)(F)COC(=O)C=C`, for which the outcome was inactive.

For `CCO[Si](CCC(F)(F)C(F)(F)C(F)(F)C(F)(F)C(F)(F)C(F)(F)F)(OCC)OCC`, the result was inactive.

As to `FC(F)(F)C(F)(F)C(F)(F)N(C(F)(F)C(F)(F)C(F)(F)F)C(F)(F)C(F)(F)C(F)(F)F`, the outcome was inactive.

Turning to `O=S(=O)(OCC(F)F)C(F)(F)F`, the outcome was inactive.

On to `FC(F)(F)C(F)(F)C(F)(F)C(F)(F)C(F)(F)C(F)(F)C(F)(F)Br`, for which the result was inactive.

In the case of `FC(F)(F)C(F)(F)C(F)(F)CI`, the result was inactive.

On to `C=CC(=O)OCC(F)(F)C(F)(F)C(F)(F)C(F)(F)C(F)(F)C(F)(F)C(F)(F)F`, for which the outcome was inactive.

Regarding `FC(F)(F)C(F)(F)C(F)(F)C(F)(F)C(F)(F)C(F)(F)CCS`, the result was inactive.

As for `COC(=O)CCC(F)(F)C(F)(F)C(F)(F)C(F)(F)F`, the result was inactive.

With `FC(F)(F)C(F)(F)C(F)(F)C(F)(F)CCI`, the result was inactive.

Take `OCC(F)(F)C(F)(F)C(F)(F)C(F)(F)C(F)(F)C(F)(F)F`: the outcome was inactive.

As for `C=C(C)C(=O)OCC(F)(F)C(F)(F)C(F)(F)F`, the result was inactive.

`O=C(O)C(F)(OC(F)(F)C(F)(OC(F)(F)C(F)(F)C(F)(F)F)C(F)(F)F)C(F)(F)F` (stereo not given): the result was inactive.

As to `O=C(O)C(F)(F)C(F)(F)C(F)(F)C(F)(F)F`, the outcome was inactive.

Consider `C=CC(F)(F)C(F)(F)C(F)(F)C(F)(F)C(F)(F)C(F)(F)C(F)(F)C(F)(F)C=C`, for which the outcome was inactive.

For the molecule `C=CC(F)(F)C(F)(F)C(F)(F)C(F)(F)C(F)(F)C(F)(F)C(F)(F)C(F)(F)F`, the outcome was inactive.

In the case of `O=C(O)C(F)(F)C(F)(F)C(F)(F)F`, the result was inactive.

For `FC(F)(F)C(F)(F)C(F)(F)C(F)(F)C(F)(F)C(F)(F)C(F)(F)C(F)(F)F`, the outcome was inactive.

Regarding `O=P(O)(O)OCCC(F)(F)C(F)(F)C(F)(F)C(F)(F)C(F)(F)C(F)(F)F`, the outcome was inactive.

For `O=C(O)C(F)(F)C(F)(F)C(F)(F)C(F)(F)C(F)(F)C(F)(F)C(F)(F)C(F)(F)C(F)(F)C(F)F`, the result was inactive and the AC50 was 49.7 µM (active).

Take `FC(F)(I)C(F)(F)C(F)(F)C(F)(F)I`: the AC50 is 51.2 µM (active) and 48.6 µM (active) and 50.2 µM (active).

As for `FC(F)(F)C(F)(F)C(F)(F)C(F)(F)C(F)(F)CCI`, the result was inactive.

As for `O=C(O)C(F)(F)C(F)(F)F`, the result was inactive.

With `O=C(O)C(F)(OC(F)(F)C(F)(OC(F)(F)C(F)(OC(F)(F)C(F)(F)C(F)(F)F)C(F)(F)F)C(F)(F)F)C(F)(F)F` (stereo not given), the outcome was inactive.

Regarding `O=C(O)C(F)(F)C(F)(F)C(F)(F)C(F)(F)C(F)(F)C(F)(F)C(F)(F)C(F)(F)C(F)(F)C(F)(F)C(F)(F)C(F)(F)C(F)(F)F`, the result was inactive.
